Measured values taken from PubChem BioAssay (NCI).
Where “and” joins values, the source holds several entries; their conditions need not be identical. Identical values can stand only once. The panel holds about 83,000 compounds, 20% with a hit somewhere; the sample as a whole holds those more often.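 Note: values are percent growth. 100 is the growth of untreated cells, values between 100 and 0 indicate rising inhibition; between -100 and 0 indicates cell death.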 Calls of active or inactive are those of the source. How the source made its calls: active means growth percent below 10; inactive means the rest.

tested on: MDA-MB-468 breast; assay: NCI-60 one-dose screen, 48 h (100 = growth as untreated, 0 = no growth, -100 = all killed); conditions: 10 µM unless noted

| SMILES | growth |
| --- | --- |
| CN1C(=O)N(C)C2Nn3c(s/c(=C\c4ccccc4)c3=O)=NC21 (stereo not given) | 95.4% (inactive) |
| CNC(=O)c1cc(Oc2ccc3nc(NC(=O)Nc4ccc(F)cc4F)sc3c2)ccn1 | 51.2% (inactive) |
| O=C(Nc1cccnc1Nc1ccccc1)c1cn(Cc2cccc(Oc3ccccc3)c2)nn1 | 69.9% (inactive) |
| O=C(COc1ccc(-c2nc3cc(Cl)c(Cl)cc3[nH]2)cc1)N=Nc1c(O)[nH]c2ccc(Cl)cc12 | 68.5% (inactive) |
| CCCCN1C(=O)/C(=c2\sc3n(c2=O)NC2C(N=3)N(CC)C(=O)N2CC)c2ccccc21 (stereo not given) | 14.3% (inactive) |
| NC(=O)C12C(=O)NC(=O)C1(C(=O)O)C21CCCC1 (stereo not given) | 112% (inactive) |
| C=C[C@H]1CCC/C=C/[C@@H]2C[C@H](O)C[C@H]2[C@H](O)/C=C/C(=O)O1 | -42.7% (active) |
| COc1cc(Cn2c(-c3ccccc3)cc3c2-c2oncc2CC3)cc(OC)c1OC | -20.5% (active) |
| NS(=O)(=O)c1ccc(CCn2c(SCC(=O)N/N=C/c3ccccc3O)nc3ccccc3c2=O)cc1 | 59.1% (inactive) |
| Cc1ccc(S(=O)(=O)NCC[C@@H]2C[C@H]2c2cc3ccccc3s2)cc1 | 83.7% (inactive) |
| Cc1nn(-c2ccc(Cl)cc2)c(=O)n1CCOc1ccccc1Cl | 105% (inactive) |
| CN1CCN(C(=O)OCc2nc3c(N4CCOCC4)nc(Cl)nc3n2C)CC1 | -69.4% (active) |
| CCCC(c1nnnn1C1CCCCC1)N1CCN(C(=O)c2ccco2)CC1 (stereo not given) | 15.2% (inactive) |
| COC(=O)[C@@]12OC[C@]34[C@H]([C@@H](O)[C@@H]1O)[C@@]1(C)[C@H](O)C(=O)C=C(C)[C@@H]1C[C@H]3OC(=O)C(OC(C)=O)[C@@H]24 (stereo not given in full) | -11.6% (active) |
| O=C1OC(Oc2ccc(Br)cc2)(c2ccccc2)c2ccccc21 (stereo not given) | 69.8% (inactive) and 75.1% (inactive) |
| COc1ccc(-c2cc(/C=C/C(=O)c3ccc(OC)c(OC)c3)[nH]n2)cc1 | 21.4% (inactive) |
| CCCCC(=O)OCC1OC(n2cnc3c(=S)nc[nH]c32)C(OC(=O)CCCC)C1OC(=O)CCCC (stereo not given) | 67.4% (inactive) |
| O=S(=O)(NCCCNc1nccc(-c2[nH]c(-c3ccccc3)nc2-c2ccc(Cl)c(O)c2)n1)c1ccc(Br)cc1 | 25.9% (inactive) |
| O=C1OC(c2ccc(Cl)c(Cl)c2)=C/C1=C/c1cccc([N+](=O)[O-])c1 | 92.3% (inactive) |
| O=C1/C=C/[C@@H](O)[C@@H]2C[C@@H](O)C[C@H]2/C=C/CCC[C@H](CCc2ccc(C(F)(F)F)cc2)O1 | -20.3% (active) |

| SMILES | growth |
| --- | --- |
| Cc1c(C(N)=O)sc2ncn(Cc3ccccc3)c(=O)c12 | 99% (inactive) |
| Oc1cccc(CCc2ccc(Oc3cc(CCc4cccc(O)c4)cc(O)c3O)cc2)c1 | 82.5% (inactive) |
| O=C1c2c(c3c4ccccc4n(CCCCCCBr)c3c3[nH]c4ccccc4c23)C(=O)N1O | -3.78% (active) |
| O[N+]1=CC=CCC1=S.On1ccccc1=S.[Zn] | -75.8% (active) |
| Cc1ccc(C)c2c1C(O)(C#Cc1ccccc1)c1ccccc1C2(O)C#Cc1ccccc1 (stereo not given) | 58.1% (inactive) |
| Cc1ccc(-c2c3c(N)c4c(nc3nc3c2c(C)nn3-c2ccccc2)CCCC4)cc1 | 107% (inactive) |
| COc1cc(/C=N/O)nc(-c2ccccn2)c1 | -16.9% (active) |
| O=S(=O)(O)c1cc(O)c2c(N=Nc3ccc(Nc4ccccc4)c4c(S(=O)(=O)O)cccc34)cc(S(=O)(=O)O)cc2c1 | 103% (inactive) |
| O=C1/C=C/[C@@H](O)[C@@H]2C[C@@H](O)C[C@H]2/C=C/CCC[C@H](CCc2ccc(NC(=S)Nc3ccc4c(c3)C(=O)OC43c4ccc(O)cc4Oc4cc(O)ccc43)cc2)O1 | -17.5% (active) |
| O=C(N/N=C/c1c(Cl)cccc1Cl)c1cccc(Nc2ccnc(C(F)(F)F)c2)c1 | 67.6% (inactive) |
| COc1ccc(C(=S)N2CCN(c3ccccc3Cl)CC2)cc1OC | 92.1% (inactive) |
| COc1cc(-c2nn3c(/C=C4/C(=O)Nc5ccccc54)c(-c4ccc(C)cc4)nc3s2)cc(OC)c1OC | 41% (inactive) |
| O=C1CCn2c1c(O)c1ccccc1c2=O | 105% (inactive) |
| O=C1C(OCCOc2ccccc2)=C(OCCOc2ccccc2)C(=O)c2ccccc21 | 72.9% (inactive) |
| CC(=O)C1CCC2C3CC=C4CC(SC(=N)N)CCC4(C)C3CCC12C (stereo not given) | -36.8% (active) |
| O=C(NCOC(O)C(Cl)(Cl)Cl)NCOC(O)C(Cl)(Cl)Cl (stereo not given) | 106% (inactive) |
| Clc1ccc(-c2nnc(-c3ccco3)o2)cc1 | 100% (inactive) |
| COc1ccc(/C=C/C(=O)c2cc3c(N)c(C(=O)Nc4ccccc4)sc3nc2C)cc1 | 15.3% (inactive) |
| COc1ccc(Cn2cc3c(c2-c2ccc(OC)cc2)CCc2cnoc2-3)cc1 | -7.25% (active) |
| Cc1cccc(Cc2cnc(NC(=O)/C=C/c3ccco3)s2)c1 | 31.2% (inactive) |
